# Laboratory results taken from PubChem BioAssay (NCATS).
# Inconclusive results are not listed. Active and inactive are the calls of the source. The call rests on the fitted dose curve; in most records, active means well fitted inhibition curve with a large enough effect; inconclusive means small, poorly fitted or top-dose-only effect; inactive means no such curve, though single readings can be large or run the other way. Residues, ends and D or L forms follow the SMILES beside them.
# Assay: BET inhibitor-based combinations targeting novel dependencies in MECOM-rearranged (r) AML: UCSD-AML1 cell line (AID 2202235); further: nearly all actives have a fitted effect of over 40% in size;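 on viability (% of control): plate controls were DMSO vehicle wells for no effect and blank wells for full effect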
# Conditions: UCSD-AML1 AML cells viability, CellTiter-Glo, 48 h; series mostly up to 46 µM; viability (% of control): at the top concentration
# Text: Ecotropic viral insertion site 1 (EVI1) is located on chromosome 3q26.2 as part of the MECOM (MDS and EVI1 complex) locus. Under normal hematopoiesis, EVI1 is a regulator of hematopoietic stem cell maintenance and self-renewal and EVI1 levels decrease as the cells differentiate. In approximately 5-10% of de novo acute myeloid leukemia (AML) EVI1 is aberrantly expressed, including Chromosomal inv(3)(q21;q26.2) or t(3;3)(q21;q26.2) alterations (MECOM-r) that account for about 50% of AML with EVI1 overexpression 31. AMLs with high levels of EVI1 have a poor prognosis and an overall survival time averaging between 10-14 months. EVI1 overexpression confers resistance in leukemia cells, highlighting the need to develop new targeted therapies for EVI1 overexpressing AMLs. Here, we performed an unbiased chemical drug screening by evaluating the single agent activity of a collection of 2,480 oncology-focused, approved and investigational drugs (NCATS Mechanism Interrogation Plates, MIPE v5.0) against a panel of seven AML cell lines. These included four MECOM-r cell-lines (AML-191, AML-194, UCSD-AML1 and HNT-34) and three non-MECOM-r AMLs (MV4-11, OCI-AML3 and SET-2). Exploiting the mechanistic redundancy built in the library, we identified target-level sensitivities in MECOM-r AML cells and relative activity as compared to other AML subtypes.
# A collection of 2480 mechanistically annotated dugs (MIPE v5.0) was used to screen four 3q26.2 rearranged AML cell lines and three non-3q26.2 rearranged AML cell lines. This library purposely exploits redundancy by including multiple inhibitors of key onco-targets, while simultaneously encompassing mechanistic diversity, targeting more than 800 distinct mechanisms of action. Briefly, cells were seeded in 5 uL of growth media using a Multidrop Combi dispenser into 1536 well white polystyrene tissue culture treated plates (Corning) at a density of 500cells/well. For each cell-line, for each of the 2480 drugs in MIPE v5.0 library, an 11-point dose curve was generated via a 1536 pin-tool. Plates were incubated for 48 hr at standard incubator conditions, covered by a stainless steel gasketed lid to prevent evaporation. Cell viability was determined by luminescence based, Cell Titer Glo assay (Promega). In detail, 3 uL of Cell Titer Glo were added to each well and plates were incubated at room temperature for 15 min with a stainless-steel lid in place. Luminescence readings were taken using a Viewlux (PerkinElmer) with a 2 s exposure time per plate. Compound dose-response curves were normalized to DMSO and empty well controls on each plate. Quantitative drug activity data from dose-response curves was determined utilizing area Under the Curve (AUC) and Z-transformed AUC (Z-AUC, a mean-centering transformation applied to each individual cell-line screened).
# Potency means the concentration at half of the fitted maximal effect.
SMILES,viability (% of control),Potency
C=C1C[C@H]2C=Nc3cc(OCCCOc4cc5c(cc4OC)C(=O)N4CC(=C)C[C@H]4C=N5)c(OC)cc3C(=O)N2C1,119% (inactive),
CCn1c(=O)c(-c2ccc(Cl)cc2Cl)cc2cnc(Nc3ccc(N4CCNCC4)c(F)c3)nc21,,0.525 µM (active)
O=C(N[C@H]1CCC[C@H](CO)C1)C1CCN(c2nc3cc(Cl)c(-c4ccc(Cl)cc4)cc3o2)CC1,104% (inactive),
O=C1OC(COc2ccccc2[N+](=O)[O-])CC1Cc1ccccc1 (stereo not given),106% (inactive),
CC1Oc2cc(cnc2N)-c2c(nn(C)c2C#N)CN(C)C(=O)c2ccc(F)cc21 (stereo not given),,20.9 µM (active)
COC(=O)[C@@H]1CC2=CC(=O)CC[C@]2(C)[C@@]23O[C@@H]2C[C@@]2(C)[C@@H](CC[C@@]24CCC(=O)O4)[C@H]13,106% (inactive),
CS(=O)(=O)Nc1cc2occ(NC=O)c(=O)c2cc1Oc1ccccc1,112% (inactive),
O=C(Nc1cnn2ccc(N3CCC[C@@H]3c3cc(F)ccc3F)nc12)N1CC[C@H](O)C1,106% (inactive),
O=C1S/C(=C\c2ccc(OCc3cccc(B(O)O)c3)cc2)C(=O)N1Cc1ccc(F)cc1,108% (inactive),
COCc1c(-c2ccc(NC(=O)Nc3cc(C(F)(F)F)ccc3F)c(F)c2)c2c(N)ncnn2c1CN1CCOCC1,,6.61 µM (active)
CC/C(=C(/c1ccc(O)cc1)c1ccc(OCCNC)cc1)c1ccccc1,,9.34 µM (active)
COC[C@@H](c1ccc(C(F)(F)F)cc1)N1CCN(C2(C)CCN(C(=O)c3c(C)ncnc3C)CC2)C[C@@H]1C,107% (inactive),
CCC(C)CNCC(=O)N1CCc2sccc2C1c1cccc(C)n1 (stereo not given),112% (inactive),
COc1ccc(C(=O)N2CCN(C(=O)/C=C/c3ccc(Br)cc3)CC2)cc1,110% (inactive),
NS(=O)(=O)Oc1ccc2c3c(c(=O)oc2c1)CCCCC3,106% (inactive),
O=C1CC[C@H](N2Cc3c(OCc4ccc(CN5CCOCC5)cc4)cccc3C2=O)C(=O)N1,111% (inactive),
C[C@@H]1N=C(N)NC(N(C)C)=N1,105% (inactive),
Cc1ccc2cc(-c3c(C)ccc(C(=O)c4c(-c5ccccc5)n(C)n(-c5ccccc5)c4=O)c3N)ccc2n1,99.1% (inactive),
C[C@H]1C[C@H]2[C@@H]3CCC4=CC(=O)C=C[C@]4(C)[C@H]3C(=O)C[C@]2(C)[C@@]1(O)C(=O)CO,106% (inactive),
CCCCCCCCCCCCCC(=O)N[C@H](CO)[C@H](O)c1ccc([N+](=O)[O-])cc1,90.9% (inactive),

SMILES,viability (% of control),Potency
C=CC(=O)Nc1cc2c(Nc3ccc(F)c(Cl)c3)ncnc2cc1C#CC(C)(C)N1CCN(C)CC1,,4.17 µM (active)
COCCNc1cc(NC(=O)N2CCCc3cc(CN4CCN(C)CC4=O)c(C=O)nc32)ncc1C#N,96.8% [at 8.46 µM] (inactive),
O=C(NO)c1cnc(N2C[C@H]3C[C@@H]2CN3c2cc(C(F)(F)F)ccn2)nc1,,3.72 µM (active)
C=C[C@@H]1CN2CCC1C[C@H]2[C@H](O)c1ccnc2ccc(OC)cc12 (stereo not given in full),110% (inactive),
C[C@H](O)[C@@H]1C(=O)N2C(C(=O)O)=C(S[C@@H]3CN[C@H](CNS(N)(=O)=O)C3)[C@@H](C)[C@@H]12,118% (inactive),
Nc1cc(COc2c(Cl)cc(C[C@H](N)C(=O)O)cc2Cl)c2oc(-c3ccccc3)nc2c1,104% (inactive),
COC(C)(C)CCn1nc(Nc2c(C)cccc2C)c2cnc(Nc3ccc(OCCN4CCCC4)c(F)c3)nc21,,9.34 µM (active)
C[C@@H]1CC[C@@]2(OC1)OC1CC3C4CC=C5CC(O)CCC5(C)C4CCC3(C)C1[C@@H]2C (stereo not given in full),111% (inactive),
N[C@@H](CCC(=O)O)C(=O)N[C@@H](Cc1c[nH]c2ccccc12)C(=O)O (H-Glu-Trp-OH),121% (inactive),
CCCCCCCCCCCCCCCCOCCCOP(=O)(O)COC(CO)Cn1ccc(N)nc1=O (stereo not given),,10.5 µM (active)
COc1cc(C(=O)O)ccc1NC(=O)[C@@H]1N[C@@H](CC(C)(C)C)[C@](C#N)(c2ccc(Cl)cc2F)[C@H]1c1cccc(Cl)c1F,,0.468 µM (active)
Cc1cc(C)c(CNC(=O)c2cc(-c3ccc(N4CCN(C)CC4)nc3)cc3c2c(C)cn3C(C)C)c(=O)[nH]1,113% (inactive),
CN1CCN(Cc2ccc(Nc3ncc(Cl)c(Nc4ccccc4S(=O)(=O)N(C)C)n3)cc2)CC1,,0.135 µM (active)
CO[C@@]12[C@H](COC(N)=O)C3=C(C(=O)C(C)=C(N)C3=O)N1C[C@@H]1N[C@@H]12,104% (inactive),
O=C(CCCCCCC(=O)N/N=C/c1ccc(N(c2ccccc2)c2ccccc2)cc1)NO,,7.42 µM (active)
COc1ccc2c(c1OC)C(=O)OC2[C@H]1c2c(cc3c(c2OC)OCO3)CCN1C (stereo not given in full),97.2% (inactive),
C[C@H]1CNCCCN1S(=O)(=O)c1cccc2cncc(F)c12,110% [at 15.6 µM] (inactive),
OCCn1cc(-c2ccc3c(c2)CC/C3=N\O)c(-c2ccncc2)n1,116% (inactive),
COc1ccc(/C=C\c2cc(OC)c(OC)c(OC)c2)cc1O,,0.0118 µM (active)
C[C@]12CCC3=C4CCC(=O)C=C4CC[C@H]3[C@@H]1CC[C@@]2(O)CC#N,105% (inactive),
